Test results published in PMC5700166.

Assays:
Experiment in all cases: protein-binding microarray (PBM); PBM: ~300 nM protein, 6 mM HEPES pH 7.8, 80 mM KCl, 0.5 mM EDTA, 0.5 mM EGTA, 6% glycerol, 35 ng/ul poly-dIdC, 1% milk, 1 h, room temperature; Ap Aiptasia and Nv Nematostella (sea anemones) / Co Capsaspora / Aq Amphimedon (sponge) / Dm Drosophila / Hu human; RHD is the Rel homology domain; high values mean tight binding
Settings in all cases: dsDNA, one strand shown
GST-Ap-NF-kB RHD = biological target: T1, GST-Ap-NF-kB RHD (Exaiptasia pallida (Aiptasia), UniProt A0A913YAJ5 2-422)
T1 sequence: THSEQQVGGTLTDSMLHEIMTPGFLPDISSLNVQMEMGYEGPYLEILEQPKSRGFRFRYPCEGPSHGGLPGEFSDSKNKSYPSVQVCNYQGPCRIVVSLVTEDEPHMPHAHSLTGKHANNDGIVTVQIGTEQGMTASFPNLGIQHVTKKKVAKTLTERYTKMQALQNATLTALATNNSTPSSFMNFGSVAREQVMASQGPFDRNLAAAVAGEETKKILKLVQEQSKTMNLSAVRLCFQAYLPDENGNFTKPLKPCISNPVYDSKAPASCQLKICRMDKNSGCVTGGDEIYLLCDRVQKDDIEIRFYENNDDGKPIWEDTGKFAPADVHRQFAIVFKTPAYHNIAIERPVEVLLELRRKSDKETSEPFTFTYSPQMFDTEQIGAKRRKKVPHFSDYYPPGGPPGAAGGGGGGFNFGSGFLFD

[1] = biological target: T2, GST-Nv-NF-kB (Cys allele) (Nematostella vectensis, UniProt E5G601 2-411)
T2 sequence: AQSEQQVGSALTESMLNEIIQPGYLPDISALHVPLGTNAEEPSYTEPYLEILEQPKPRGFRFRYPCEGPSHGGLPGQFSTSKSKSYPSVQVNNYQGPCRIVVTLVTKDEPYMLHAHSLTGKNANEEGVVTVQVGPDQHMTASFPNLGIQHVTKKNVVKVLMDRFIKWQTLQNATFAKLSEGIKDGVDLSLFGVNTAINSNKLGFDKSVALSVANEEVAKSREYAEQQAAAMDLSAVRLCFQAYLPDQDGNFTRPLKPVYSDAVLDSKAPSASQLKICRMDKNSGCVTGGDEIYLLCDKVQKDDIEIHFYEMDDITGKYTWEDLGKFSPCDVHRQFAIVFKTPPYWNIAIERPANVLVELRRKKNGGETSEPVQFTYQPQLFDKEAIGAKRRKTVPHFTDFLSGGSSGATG

GST-Co-NF-kB = biological target: T3, GST-Co-NF-kB (Capsaspora owczarzaki, UniProt F1ARL5 200-546)
T3 sequence: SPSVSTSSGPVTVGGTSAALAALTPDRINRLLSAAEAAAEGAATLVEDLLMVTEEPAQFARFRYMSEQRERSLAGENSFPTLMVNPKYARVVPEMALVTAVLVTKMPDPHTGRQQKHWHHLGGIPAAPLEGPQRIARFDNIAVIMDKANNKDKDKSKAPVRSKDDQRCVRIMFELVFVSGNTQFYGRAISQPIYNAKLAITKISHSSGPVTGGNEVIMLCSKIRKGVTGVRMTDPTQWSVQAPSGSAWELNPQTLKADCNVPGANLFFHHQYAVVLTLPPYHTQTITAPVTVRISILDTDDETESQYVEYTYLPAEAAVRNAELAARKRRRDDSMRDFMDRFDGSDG

GST-Dm-Relish = biological target: T4, GST-Dm-Relish (Drosophila melanogaster, UniProt Q94527 99-473)
T4 sequence: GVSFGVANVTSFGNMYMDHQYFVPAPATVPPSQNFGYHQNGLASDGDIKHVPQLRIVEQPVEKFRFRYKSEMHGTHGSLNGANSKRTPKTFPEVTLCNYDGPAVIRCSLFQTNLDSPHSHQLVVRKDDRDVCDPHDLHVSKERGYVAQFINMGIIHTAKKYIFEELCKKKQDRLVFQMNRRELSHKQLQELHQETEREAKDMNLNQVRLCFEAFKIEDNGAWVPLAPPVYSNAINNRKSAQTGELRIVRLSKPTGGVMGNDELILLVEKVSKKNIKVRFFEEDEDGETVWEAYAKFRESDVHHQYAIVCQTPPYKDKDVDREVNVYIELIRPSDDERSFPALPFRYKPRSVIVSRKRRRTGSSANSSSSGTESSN

GST-Aq-NF-kB = biological target: T5, GST-Aq-NF-kB (Amphimedon queenslandica, UniProt A9Y5G7 2-389)
T5 sequence: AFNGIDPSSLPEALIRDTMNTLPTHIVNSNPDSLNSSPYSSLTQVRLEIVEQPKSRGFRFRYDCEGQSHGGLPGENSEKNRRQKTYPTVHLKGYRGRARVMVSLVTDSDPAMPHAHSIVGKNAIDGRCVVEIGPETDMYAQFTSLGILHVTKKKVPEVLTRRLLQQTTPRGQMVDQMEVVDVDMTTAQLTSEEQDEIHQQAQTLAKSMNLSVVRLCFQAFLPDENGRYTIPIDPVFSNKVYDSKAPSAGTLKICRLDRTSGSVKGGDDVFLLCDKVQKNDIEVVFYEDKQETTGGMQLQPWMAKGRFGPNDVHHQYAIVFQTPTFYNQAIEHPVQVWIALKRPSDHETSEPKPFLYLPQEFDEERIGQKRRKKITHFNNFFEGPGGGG

Sequence	binding signal (GST-Ap-NF-kB RHD)	binding signal [1]	binding signal (GST-Co-NF-kB)	binding signal (GST-Dm-Relish)	binding signal (GST-Aq-NF-kB)
CCGATTAACATCAGGGAAATAACTGATGTTAATCGGGTCTTGATTCGCTTGACGCTGCTG	2.57 z-score	4.77 z-score	3.96 z-score	4.51 z-score	6.11 z-score
CCGATTAACATCAGCACCCCCCCTGATGTTAATCGGGTCTTGATTCGCTTGACGCTGCTG	5.67 z-score	3.51 z-score	4.07 z-score	4.44 z-score	4.32 z-score
CCGATTAACATCAGGGGGAAGCATGATGTTAATCGGGTCTTGATTCGCTTGACGCTGCTG	4.43 z-score	5.1 z-score	7.73 z-score	3.21 z-score	4.01 z-score
CCGATTAACATCAGGAGACTCCCTGATGTTAATCGGGTCTTGATTCGCTTGACGCTGCTG	2.16 z-score	2.35 z-score	1.37 z-score	1.79 z-score	5.19 z-score
CCGATTAACATCAAGGAAACCCCTGATGTTAATCGGGTCTTGATTCGCTTGACGCTGCTG	6.7 z-score	4.95 z-score	2.91 z-score	7.36 z-score	6.19 z-score
CCGATTAACATCAGGAACCCCCATGATGTTAATCGGGTCTTGATTCGCTTGACGCTGCTG	7.5 z-score	5 z-score	2.67 z-score	9.25 z-score	5.35 z-score
CCGATTAACATCAGGGAAATATATGATGTTAATCGGGTCTTGATTCGCTTGACGCTGCTG	3.7 z-score	5.66 z-score	5.34 z-score	1.94 z-score	6.09 z-score
CCGATTAACATCACGTATTTCCCTGATGTTAATCGGGTCTTGATTCGCTTGACGCTGCTG	3.32 z-score	4.03 z-score	3.79 z-score	4.26 z-score	3.99 z-score
CCGATTAACATCAAATATTCCCATGATGTTAATCGGGTCTTGATTCGCTTGACGCTGCTG	4.02 z-score	4.31 z-score	3.51 z-score	2.7 z-score	3.63 z-score
CCGATTAACATCAACATCCCCCCTGATGTTAATCGGGTCTTGATTCGCTTGACGCTGCTG	5.64 z-score	5.25 z-score	5.48 z-score	5.72 z-score	5.23 z-score
